Source: PubChem BioAssay (NCATS)
Records with an inconclusive call do not appear. The source made the active and inactive calls. Calls follow the shape of the dose curve; as a rule, active = well fitted curve in the direction sought with a large enough effect; inconclusive = small, poorly fitted or top-dose-only effect, or another doubt; inactive = no such curve, though single readings can be large; an effect the other way counts as inactive or inconclusive.

Tests used:
[1] = biological target: Glutathione peroxidase 1 (Homo sapiens) (UniProt P07203); test: Primary qHTS Assay for Inhibitors of Recombinant Selenoprotein Glutathione Peroxidase 1 (GPX1) (AID 1845191); also: nearly all actives have a fitted effect of over 65% in size; as to activity, negative = inhibition: % is scaled to controls: 0 for no effect and ±100 for the full control effect
How it was run: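 NADPH consumption tracked by fluorescence at 340/450 nm between t=0 and t=15 min, room temperature. Final mix: 10 nM GPX1, 100 nM glutathione reductase, 1 mM GSH, 0.5 mM NADPH, 0.5 mM cumene hydroperoxide, 0.01% BSA; 30 min compound–enzyme preincubation.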

[2] = biological target: Phospholipid hydroperoxide glutathione peroxidase GPX4 (Homo sapiens) (UniProt P36969); test: Primary qHTS Assay for Inhibitors of Recombinant Selenoprotein Glutathione Peroxidase 4 (GPX4) (AID 1845192); also: nearly all actives have a fitted effect of over 65% in size; as to activity change, negative = inhibition: series mostly up to about 50 µM; % is scaled to controls: 0 for no effect and ±100 for the full control effect
How it was run: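 NADPH consumption followed by fluorescence at 340/450 nm, t=0 and after 15 min at room temperature. Reaction started with cumene hydroperoxide (0.5 mM final) after 30 min compound–GPX4 preincubation; final 200 nM GPX4, 100 nM GR, 1 mM GSH, 0.5 mM NADPH.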

[3] = biological target: Luciferin 4-monooxygenase (Photinus pyralis) (UniProt P08659); test: Primary firefly luciferase (FLuc) qHTS assay for identification of artifact compounds. (AID 1845220); also: nearly all actives have a fitted effect of over 60% in size;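 as to activity change, negative = inhibition: series mostly up to about 54 µM; plate controls were DMSO vehicle for no effect and no enzyme for full effect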
How it was run: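 Cell-free, 1536-well qHTS. Buffer pH 7.6 with 0.01% Tween-20 and 0.05% BSA; 10 uM D-luciferin, 10 uM ATP; 10 nM P. pyralis luciferase; luminescence after 5 min.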

[4] = test system: Nanoluciferase (engineered Oplophorus gracilirostris luciferase); test: Primary Nanoluciferase (NLuc) qHTS assay for identification of artifact compounds. (AID 1845222);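 also: series mostly up to about 54 µM; 0% = DMSO and -100% = no enzyme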
How it was run: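 Compounds are pinned into diluted (1:55) conditioned medium of NLuc-expressing S16 cells and held 15 min at room temperature protected from light. Nano-Glo substrate follows, and luminescence is read 5 min later.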

[5] = Primary redox qHTS assay for identification of artifact compounds. (AID 1845223);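 also: 0% = DMSO and 100% = reference compound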
How it was run: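 Redox-cycling detection via DTT (250 uM final) oxidation coupled to Amplex Red (25 uM)/HRP (250 mU/mL) in HBSS. 15 min preincubation plus 30 min after DTT, room temperature. Ex/Em 525/598 nm; 4-parameter Hill fit against DMSO and 10 uM DA3003.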

[6] = Primary fluorescence-based thiol-reactive (MSTI) qHTS assay for identification of artifact compounds. (AID 1845221);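 also: series mostly up to about 54 µM; thiol-reactive compounds lower the probe fluorescence signal; nearly all actives have a fitted effect of over 65% in size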
How it was run: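 Compounds were incubated 1 h at room temperature in the dark with the MSTI probe (4 uM) in PBS pH 7.4, 2% DMSO. Signals were normalized between Acetyl-MSTI and MSTI.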

Phospholipid hydroperoxide glutathione peroxidase GPX4 (Homo sapiens), sequence (P36969 whole entry, looked up): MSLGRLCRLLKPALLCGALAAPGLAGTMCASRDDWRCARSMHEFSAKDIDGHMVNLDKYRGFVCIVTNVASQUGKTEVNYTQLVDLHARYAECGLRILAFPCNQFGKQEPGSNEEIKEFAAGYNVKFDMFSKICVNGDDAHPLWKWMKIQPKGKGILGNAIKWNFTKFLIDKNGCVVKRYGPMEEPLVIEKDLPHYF
Glutathione peroxidase 1 (Homo sapiens), sequence (P07203 whole entry, looked up): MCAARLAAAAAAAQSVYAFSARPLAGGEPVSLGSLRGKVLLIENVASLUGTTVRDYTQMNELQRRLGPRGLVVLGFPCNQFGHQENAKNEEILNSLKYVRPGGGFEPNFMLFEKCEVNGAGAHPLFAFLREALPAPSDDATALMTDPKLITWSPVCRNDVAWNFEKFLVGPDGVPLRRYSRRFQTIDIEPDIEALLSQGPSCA

O=c1c2ccccc2nc2n1CCC2O (stereo unspecified)
inactive: Potency [1] | Potency [2] | Potency [3] | Potency [4] | Potency [5]

CC1(C)C(=O)N2c3ccccc3[C@]3(CC(n4cnc5ccccc5c4=O)C(=O)O3)[C@H]2N1O (stereo partly specified)
inactive: Potency [1] | Potency [2] | Potency [3] | Potency [4] | Potency [5]

CC(=O)NC(CCC(=O)O)C(=O)NCCc1ccc(O)cc1 (stereo unspecified)
inactive: Potency [1] | Potency [2] | Potency [3] | Potency [4] | Potency [5]

CC(NC(=O)CC(=O)O)c1nc2ccccc2c(=O)[nH]1 (stereo unspecified)
inactive: Potency [1] | Potency [2] | Potency [3] | Potency [4] | Potency [5]

Nc1nonc1C(=Nc1ccc(F)c(Cl)c1)NO
inactive: Potency [1] | Potency [2] | Potency [3] | Potency [5]

COC1=CC(=O)C[C@@H](C)[C@]12Oc1cc(OC)cc(OC)c1C2=O
inactive: Potency [1] | Potency [2] | Potency [3] | Potency [4] | Potency [5]

COc1ccc2c(c1O)OC[C@H]1c3ccc(O)cc3O[C@@H]21
inactive: Potency [1] | Potency [2] | Potency [3] | Potency [5]

C=C(C)C(=O)O[C@H]1C[C@@](C)(OC(C)=O)[C@@]2(O)CC[C@@](C)(O)[C@H](OC(C)=O)[C@@]23OC(=O)C(COC)=C13
inactive: Potency [1] | Potency [2] | Potency [3] | Potency [5]

OCC1=CC[C@@H]2C=CO[C@@H](O[C@@H]3O[C@H](CO)[C@@H](O)[C@H](O)[C@H]3O)[C@H]12
inactive: Potency [1] | Potency [2] | Potency [3] | Potency [4] | Potency [5]

CO[C@@H](Cc1ccc(OCCc2nc(-c3ccccc3)oc2C)c2ccsc12)C(=O)O
inactive: Potency [1] | Potency [2] | Potency [6] | Potency [4]

Clc1ccc2c(c1)C1=NCCN1c1c(-c3noc(C4CC4)n3)ncn1-2
inactive: Potency [1] | Potency [2] | Potency [3] | Potency [4] | Potency [5]

C[C@@H]1O[C@@H](O[C@H]2[C@H](OC(=O)C34CCC(C)(C)CC3C3=CCC5C6(C)CC(O)C(O[C@@H]7O[C@H](CO)[C@@H](O)[C@H](O)[C@H]7O)C(C)(C(=O)O)C6CCC5(C)C3(CO)CC4)O[C@H](C)[C@H](O)[C@@H]2O)[C@H](O)[C@H](O)[C@H]1O[C@@H]1OC[C@@H](O)[C@H](O)[C@H]1O (stereo partly specified)
inactive: Potency [1] | Potency [2] | outcome [3] inactive [at 11.6 µM] | activity, negative = inhibition [4] 2.8% [at 11.6 µM] | redox activity (% of DA3003) [5] 9.03% [at 11.5 µM]

O=C1Nc2ccc(O)cc2O[C@H]1O[C@@H]1O[C@H](CO)[C@@H](O)[C@H](O)[C@H]1O
inactive: Potency [1] | Potency [2] | Potency [3] | Potency [4] | Potency [5]

CCOC(=O)c1c(C)nn(-c2cccc([N+](=O)[O-])c2)c1C
inactive: Potency [1] | Potency [2] | Potency [3] | Potency [4] | Potency [5]

COC1C2=C(COC2=O)C2(C)CCCC(C)(CO)C2C1OC(=O)c1ccccc1 (stereo unspecified)
inactive: Potency [1] | Potency [2] | Potency [3] | Potency [4] | Potency [5]

COc1ccc2c3c1O[C@H]1C[C@@H](O)C=C[C@@]31CCN(C)C2
inactive: Potency [1] | Potency [2] | Potency [3] | Potency [4] | Potency [5]

COC1=Cc2c(nc3n(c2=O)C(C)C(=O)NC3(O)C(C)C)OC=C1 (stereo unspecified)
inactive: Potency [1] | Potency [2] | Potency [3] | Potency [4] | Potency [5]

C=C1[C@@H]2[C@H]3OC(=O)C(=C)[C@@H]3CC[C@@](C)(O)[C@@H]2C[C@@H]1O[C@@H]1O[C@H](CO)[C@@H](O)[C@H](O)[C@H]1O
inactive: Potency [1] | Potency [2] | Potency [3] | Potency [4] | Potency [5]

CC(/C=C/C1(O)C(C)CC(O)CC1(C)C)OC1OC(CO)C(O)C(O)C1O (stereo unspecified)
inactive: Potency [1] | Potency [2] | Potency [3] | Potency [4] | Potency [5]

CC(/C=C/C1(O)C(C)(C)CC(O)CC1(C)O)OC1OC(CO)C(O)C(O)C1O (stereo unspecified)
inactive: Potency [1] | Potency [2] | Potency [3] | Potency [4] | Potency [5]

CC1CCC2C(C)(C)C(O)CCC2(C)C12Cc1c(O)cc3c(c1O2)CN=C3N (stereo unspecified)
inactive: Potency [1] | Potency [2] | Potency [3] | Potency [4] | Potency [5]

COc1ccc(C2=CC(=O)OC2Cc2ccc(O)cc2)c(O)c1 (stereo unspecified)
inactive: Potency [1] | Potency [2] | Potency [3] | Potency [4] | Potency [5]

C=C1C(=O)OC2CC(C)=C(C(C)CCCO[C@@H]3O[C@H](CO)[C@@H](O)[C@H](O)[C@H]3O)C(O)C12 (stereo partly specified)
inactive: Potency [1] | Potency [2] | Potency [3] | Potency [4] | Potency [5]

CN1C(=O)c2ccccc2NC(=O)[C@]12O[C@@H]2c1cccc(O)c1
inactive: Potency [1] | Potency [2] | Potency [3] | Potency [4] | Potency [5]

CC(=O)c1cnc2ccc(-c3cc(Cl)c(O)c(Cl)c3)nc2c1NC1CCC(CN(C)C)CC1 (stereo unspecified)
inactive: activity, negative = inhibition [1] 2.12% [at 9.52 µM] | activity change, negative = inhibition [2] 17.1% [at 9.73 µM] | activity change, negative = inhibition [3] 2.41% [at 11.6 µM] | activity, negative = inhibition [4] 0% [at 11.6 µM] | redox activity (% of DA3003) [5] 2.52% [at 11.5 µM]
